D2 ag-1: D2 dopamine receptor (human) agonism; 340,000 compounds, 0.53% hits; AID 485358; activation, % at 2 µM; HEK293 T-REx D2 cells, calcium flux agonist mode; P14416;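 active = activation over 3 SD above normal in the single-dose calcium agonist read, cut at about 30% in these data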; note: 0% is about no effect
Target sequence (P14416 whole entry, looked up): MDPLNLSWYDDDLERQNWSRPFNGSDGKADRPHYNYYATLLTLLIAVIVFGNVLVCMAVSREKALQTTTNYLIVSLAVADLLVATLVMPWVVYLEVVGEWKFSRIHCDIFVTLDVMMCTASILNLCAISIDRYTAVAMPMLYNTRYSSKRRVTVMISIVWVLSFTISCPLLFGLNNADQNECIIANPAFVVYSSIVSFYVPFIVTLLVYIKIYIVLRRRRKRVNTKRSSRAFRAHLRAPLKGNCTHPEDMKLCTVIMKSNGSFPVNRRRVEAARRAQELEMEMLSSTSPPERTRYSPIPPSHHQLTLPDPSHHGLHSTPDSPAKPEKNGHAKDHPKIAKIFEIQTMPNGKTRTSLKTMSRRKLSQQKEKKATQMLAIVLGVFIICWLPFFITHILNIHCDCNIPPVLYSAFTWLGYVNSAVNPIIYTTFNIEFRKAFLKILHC
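Tetracycline-induced HEK293 T-REx cells with force-coupled D2 receptor, plated overnight at 30 C, loaded with no-wash calcium dye. After a 10 s baseline, compound was pin-added and calcium flux read kinetically for 180 s; calcium rises flagged agonists.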
D2 PAM-1: human D2 receptor positive allosteric modulation | P14416 | DiscoveRx D2 beta-arrestin cells, luminescence, 90 min; 100% = 57 uM dopamine signal | potentiation, % (concentration not given with the values) | 360,000 compounds, 0.23% hits; in the data active = potentiation above about 50%
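PathHunter D2 cells, attached overnight at 37 deg C, received compound in DMSO plus dopamine at EC20 (50 nM final) for 90 min at 37 deg C. Beta-arrestin recruitment was read as luminescence after 1 h with detection reagent at ambient temperature.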
D2 PAM-2: positively modulates the human D2 dopamine receptor allosterically; P14416; HEK293 T-REx D2, calcium flux, EC20 dopamine potentiation; potentiation, % at 10 µM; 340,000 compounds, 0.34% hits; AID 485347;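 active = potentiation over 3 SD above the plate norm, cut at about 30% in these data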; note: 0% is about no effect
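Primary screen. Calcium kinetics in induced HEK293 T-REx D2 cells: compound pre-addition 180 s, EC20 dopamine, 180 s more.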
D2 ag-2: activates the human D2 dopamine receptor; 360,000 compounds, 0.084% hits; activation, % (no concentration beside the values); DiscoveRx PathHunter D2 beta-arrestin, luminescence, 90 min; 100% = 57 uM dopamine signal; in the data active = activation above about 40%
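Agonist mode: compounds alone added to overnight-plated D2 PathHunter cells for 90 min at 37 C, with 57 uM final dopamine (EC100) defining full response. Beta-arrestin recruitment detected by chemiluminescent reagent, read after 1 h at ambient temperature.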
D2 antag: antagonists of human D2 dopamine receptor | P14416 | HEK293 TREx D2 cells, calcium flux, dopamine EC80 | inhibition, % at 10 µM | 340,000 compounds, 2% hits | AID 485344; in the data active = inhibition above about 30%; inactive = below that, where a call was filed; note: 0% is about no effect
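Tetracycline-induced HEK293 TREx cells expressing D2 receptor forced-coupled to calcium signalling, loaded with no-wash calcium dye. Compounds added and calcium flux read 180 s, then dopamine added at EC80 and read a further 180 s.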
* = called active by the depositor. An excerpt weighted towards active compounds, which were near 2.4% of everything screened.

Results for Cc1c(C(=O)O)sc2ncnc(N3CCCCC3C)c12 (stereo not given) ?
D2 ag-1: 0.3; D2 PAM-1: -14.2; D2 PAM-2: 33.5*; D2 ag-2: 0.4; D2 antag: -1.3

How did CCN(CC(=O)Nc1cc(Cl)ccc1C)C(=O)Cc1sc(C)nc1-c1ccc(F)cc1 do in these assays?
D2 ag-1: -0.1; D2 PAM-1: -1.9; D2 PAM-2: -41.9; D2 ag-2: -4.7; D2 antag: 75.5*

What do the screens show for `Cc1cc2c([nH]c3ccccc32)c2c1OC(C)(C)C=C2`?
D2 ag-1: 0.1; D2 PAM-1: -13.9; D2 PAM-2: 13.7; D2 ag-2: 14.7; D2 antag: 42.6*

How did CN(C)S(=O)(=O)c1ccc(NC(=O)CN2CCC(Cc3ccccc3)CC2)cc1 do in these assays?
D2 ag-1: 2.4; D2 PAM-1: -3.1; D2 PAM-2: -5.6; D2 ag-2: -2.5; D2 antag: -1.0

How did O=C(NCc1ccccc1Cl)c1ccc2c(c1)N(Cc1ccccc1)C(=O)c1ccccc1S2 do in these assays?
D2 ag-1: 0.5; D2 PAM-2: -5.3

What do the screens show for `CC(C)(CC(=O)O)Cc1nc(-c2ccc(Cl)cc2)no1`?
D2 ag-1: -1.8; D2 PAM-1: -5.9; D2 PAM-2: -4.5; D2 ag-2: -3.0; D2 antag: 43.6*

Results for CC(C)CCn1c(=O)c2sccc2n2c(CCCC(=O)Nc3ccc(C(C)C)cc3)nnc12 ?
D2 PAM-2: -5.2

What do the screens show for `O=C(COC(=O)/C=C/c1ccc(OC(F)F)cc1)NC1CCCC1`?
D2 ag-1: 0.0; D2 PAM-1: -15.9; D2 PAM-2: 8.4; D2 ag-2: -3.1; D2 antag: 32.2*

How did CC(=O)c1ccc(NS(=O)(=O)c2ccc3[nH]c(=O)[nH]c3c2)cc1 do in these assays?
D2 ag-1: 2.2; D2 PAM-2: 7.2

What do the screens show for `CCC(C(=O)N1CCN(c2cc(Cl)ccc2C)CC1)n1nc(C)n2c(cc3occc32)c1=O` (stereo not given)?
D2 ag-1: 0.6; D2 PAM-2: -1.0

Results for COc1ccc(/C=C2\CCCC3C2=NN(C(=O)CSc2ncn[nH]2)C3c2ccc(OC)cc2)cc1 (stereo not given) ?
D2 ag-1: -0.3; D2 PAM-1: -8.5; D2 PAM-2: -16.4; D2 ag-2: 6.1; D2 antag: 4.5

How did CC(C)c1ccc(NC(=O)Cc2cn(C)c3ccccc23)cc1 do in these assays?
D2 ag-1: -0.1; D2 PAM-1: -9.2; D2 PAM-2: -7.8; D2 ag-2: -4.0; D2 antag: 48.8*

How did CC1CC1c1ccc(/C=C(\C#N)C(=O)Nc2ccc(Cl)cc2)o1 (stereo not given) do in these assays?
D2 ag-1: -0.4; D2 PAM-1: -35.4; D2 PAM-2: -25.1; D2 ag-2: -2.5; D2 antag: 75.7*

What do the screens show for `CCOC(=O)Cn1nc(Cc2ccccc2)c2ccccc2c1=O`?
D2 ag-1: 0.4; D2 PAM-1: -6.7; D2 PAM-2: 42.7*; D2 ag-2: -5.9; D2 antag: 13.0

How did O=C1CN(O)C=C2N=c3ccccc3=C2N1c1ccc([N+](=O)[O-])cc1 do in these assays?
D2 ag-1: 0.7; D2 PAM-1: 102.8*; D2 PAM-2: 15.8; D2 ag-2: -0.1; D2 antag: 24.0

Results for CCOc1ccc(-c2c(C(=O)N/N=C(\C)c3cccs3)nnn2-c2nonc2N)cc1 ?
D2 ag-1: 3.8; D2 PAM-1: -4.6; D2 PAM-2: 74.1*; D2 ag-2: -9.1; D2 antag: -16.8

How did CCOC(=O)C1(CC2CC2)CCN(Cc2ccc(C(=O)OC)cc2)CC1 do in these assays?
D2 ag-1: 0.4; D2 PAM-1: -14.1; D2 PAM-2: -22.6; D2 ag-2: -2.2; D2 antag: 71.8*

What do the screens show for `COc1ccc(-n2c(SCC(=O)Nc3ccccc3)nc(O)cc2=O)cc1`?
D2 ag-1: 0.5; D2 PAM-1: 11.4; D2 PAM-2: -0.2; D2 ag-2: 0.6; D2 antag: 5.4

What do the screens show for `O=C(NC1CCN(Cc2ccccc2)CC1)c1ccc2c(c1)OCCCO2`?
D2 ag-1: 0.7; D2 PAM-1: -30.2; D2 PAM-2: -22.9; D2 ag-2: -3.8; D2 antag: 30.3*

Results for O=C(CCSc1ccc(Cl)cc1)NCc1ccncc1 ?
D2 ag-1: 0.7; D2 PAM-1: -10.3; D2 PAM-2: -1.7; D2 ag-2: -0.8; D2 antag: -2.6

Results for OCCN1CCN(CC/C=C2/c3ccccc3Sc3ccc(C(F)(F)F)cc32)CC1 ?
D2 ag-1: 1.8; D2 PAM-1: -28.9; D2 PAM-2: -22.4; D2 ag-2: 2.0; D2 antag: 82.9*

How did CC(=O)c1ccc(NC(=O)CNC2CCCCC2)cc1 do in these assays?
D2 ag-1: 1.1; D2 PAM-1: -6.8; D2 PAM-2: -2.8; D2 ag-2: -2.8; D2 antag: 8.8

Results for N/C(Cc1ccc([N+](=O)[O-])cc1)=N\OC(=O)c1ccco1 ?
D2 PAM-1: 21.0; D2 ag-2: 52.7*

What do the screens show for `CCCn1cc(S(=O)(=O)CC(=O)NC2CCCCC2)c2ccccc21`?
D2 ag-1: 0.2; D2 PAM-1: -23.9; D2 PAM-2: -11.6; D2 ag-2: -0.2; D2 antag: 50.5*

What do the screens show for `COc1ccc(-n2ccn(CC(=O)Nc3ccccc3C(F)(F)F)c(=O)c2=O)cc1OC`?
D2 ag-1: 0.7; D2 PAM-2: -9.2

How did CC(C)c1ccccc1NC(=S)NC1CCN(Cc2ccccc2)CC1 do in these assays?
D2 ag-1: 0.7; D2 PAM-1: -13.7; D2 PAM-2: -27.0; D2 ag-2: -5.1; D2 antag: 95.7*

How did CCC(CC)C(=O)NC12CC3CC(CC(C3)C1)C2 do in these assays?
D2 ag-1: -1.9; D2 PAM-1: -2.4; D2 PAM-2: 25.0; D2 ag-2: -2.4; D2 antag: 32.5*

What do the screens show for `N/C(=N\N=C/c1ccc(Br)cc1)N/N=C\c1ccc(Br)cc1`?
D2 ag-1: -0.4; D2 PAM-1: -14.1; D2 PAM-2: -2.7; D2 ag-2: -2.4; D2 antag: 0.9

Results for CCCCN(CC)CCNC(=O)c1cc2c(=O)n(CC)c3ccccc3c2s1 ?
D2 ag-1: -3.1; D2 PAM-1: -18.5; D2 PAM-2: 8.3; D2 ag-2: -1.9; D2 antag: 35.7*

What do the screens show for `CCOC(=O)C1CCN(Cc2ccc(C(=O)OC)cc2)CC1`?
D2 ag-1: 0.3; D2 PAM-1: -18.2; D2 PAM-2: -24.1; D2 ag-2: 1.5; D2 antag: -8.9

What do the screens show for `Cc1c(C(=O)Nc2ccc(F)cc2)oc2ccc(S(=O)(=O)N3CCCCCC3)cc12`?
D2 ag-1: -0.5; D2 PAM-2: 2.3

What do the screens show for `CN1CCCN(C(=O)CNC(=O)Cc2ccccc2)CC1`?
D2 ag-1: 1.3; D2 PAM-1: -10.7; D2 PAM-2: 8.7; D2 ag-2: -0.7; D2 antag: 1.8

How did COc1cccc(C(=O)O/N=C(\N)c2ccccn2)c1 do in these assays?
D2 ag-1: 0.7; D2 PAM-1: 55.4*; D2 PAM-2: -1.5; D2 ag-2: 13.1; D2 antag: -7.8

Compound activity deposited in PubChem by National Center for Advancing Translational Sciences (NCATS).
